Data from ChEMBL document CHEMBL1201862, “PubChem BioAssay data set” (2004).
The whole screen tested about 400,000 compounds, of which about 2,100 (0.53%) were called active. Inconclusive results (about 14%) are left out. The rule behind the calls is not given here. The entries come from a sample that favours actives as a whole.

These compounds were tested against Ataxin-2 (Homo sapiens) (UniProt Q99700) (assay: qHTS for Inhibitors of ATXN expression.).
Type: functional

Ataxin-2 (Homo sapiens), sequence (Q99700 whole entry): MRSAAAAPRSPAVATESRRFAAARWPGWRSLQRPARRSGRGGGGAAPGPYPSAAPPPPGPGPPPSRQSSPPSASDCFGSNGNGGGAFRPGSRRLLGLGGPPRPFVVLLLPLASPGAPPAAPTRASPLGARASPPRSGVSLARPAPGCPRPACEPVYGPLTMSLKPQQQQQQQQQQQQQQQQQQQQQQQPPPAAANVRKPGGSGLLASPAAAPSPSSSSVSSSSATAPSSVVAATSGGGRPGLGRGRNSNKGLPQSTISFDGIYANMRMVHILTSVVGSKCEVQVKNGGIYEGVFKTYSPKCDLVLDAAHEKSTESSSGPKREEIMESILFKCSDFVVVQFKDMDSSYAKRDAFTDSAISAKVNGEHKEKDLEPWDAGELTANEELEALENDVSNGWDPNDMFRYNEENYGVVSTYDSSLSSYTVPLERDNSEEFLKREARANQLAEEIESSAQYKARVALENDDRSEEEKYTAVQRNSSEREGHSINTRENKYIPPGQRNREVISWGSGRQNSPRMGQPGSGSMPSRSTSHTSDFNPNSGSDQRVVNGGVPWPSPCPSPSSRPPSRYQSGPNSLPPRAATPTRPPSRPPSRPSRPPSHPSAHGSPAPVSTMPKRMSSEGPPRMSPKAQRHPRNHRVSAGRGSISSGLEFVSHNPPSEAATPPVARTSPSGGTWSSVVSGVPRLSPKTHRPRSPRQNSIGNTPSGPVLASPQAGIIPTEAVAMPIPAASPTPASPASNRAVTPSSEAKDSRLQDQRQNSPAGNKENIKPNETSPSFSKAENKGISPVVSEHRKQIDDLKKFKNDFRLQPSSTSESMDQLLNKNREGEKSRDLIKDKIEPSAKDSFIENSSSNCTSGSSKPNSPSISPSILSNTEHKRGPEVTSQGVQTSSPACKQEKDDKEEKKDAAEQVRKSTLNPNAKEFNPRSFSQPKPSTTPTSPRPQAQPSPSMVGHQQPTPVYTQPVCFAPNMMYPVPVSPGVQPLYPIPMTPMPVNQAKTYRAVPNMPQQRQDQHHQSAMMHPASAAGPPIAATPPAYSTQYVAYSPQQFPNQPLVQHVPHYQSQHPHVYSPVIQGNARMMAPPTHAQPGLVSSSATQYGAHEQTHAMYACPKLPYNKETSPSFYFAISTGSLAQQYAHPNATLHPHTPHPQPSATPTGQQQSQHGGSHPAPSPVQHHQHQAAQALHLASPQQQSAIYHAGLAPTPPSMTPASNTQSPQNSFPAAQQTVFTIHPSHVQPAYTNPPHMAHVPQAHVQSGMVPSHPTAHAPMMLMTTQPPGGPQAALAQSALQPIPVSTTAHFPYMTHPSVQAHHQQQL

| Compound | Potency |
| --- | --- |
| Cc1ccc2[nH]c(-c3ccc(SCC(=O)Nc4nnc(C)s4)nc3)nc2c1 | 23.8 µM (active) |
| CCN/N=C(\Cc1nc2ccccc2[nH]1)c1ccccc1 | inactive |
| COc1ccc(CNC(=O)CN2C(=O)NC(C)(c3ccc(C(C)(C)C)cc3)C2=O)cc1 (stereo not drawn) | inactive |
| CC(C)(C)c1ccc(C(=O)CC(Sc2ccc(Cl)cc2)C(=O)O)cc1 (stereo not drawn) | 39.8 µM (active) |
| O=C1OCCN1C(=O)[C@H]1[C@H](c2ccc(Cl)cc2)C(c2ccc(F)cc2)=NN1c1ccccc1 | inactive |
| O=C(Nc1nc[nH]n1)c1cccc(S(=O)(=O)N2CCOCC2)c1 | inactive |
| COc1cccc(C(=O)NC2CCN(CC(=O)NCc3ccccc3F)CC2)c1 | inactive |
| COc1cc(Cl)cc(/C=N/NC(N)=O)c1O | inactive |
| Cc1cc(O)cc2c(=O)c3ccccc3sc12 | inactive |
| CCOc1ccc2nc(NCCN=C(S)NCCCN(C)C)c(C#N)cc2c1 | inactive |
| O=C(COC(=O)Cc1c[nH]c2ccccc12)Nc1cc(S(=O)(=O)N2CCOCC2)ccc1Cl | inactive |
| O=C(COc1ccc(S(=O)(=O)N2CCOCC2)cc1Cl)NCc1ccc2c(c1)OCO2 | inactive |
| COc1ccc(-c2cc3ccc(O)c(CN4CCC(C)CC4)c3oc2=O)cc1OC | inactive |
| CCOc1ccccc1N(CC(=O)Nc1ccccc1Br)S(=O)(=O)c1ccccc1 | inactive |
| Cc1nnc(NC(=O)CSc2nnc(-c3ccco3)n2C(C)C)s1 | inactive |
| N#Cc1cccc(-c2csc(C(O)(c3ccccc3)C(F)(F)F)n2)c1 (stereo not drawn) | 20 µM (active) |
| Cc1ccc(-c2nc(NCc3ccco3)n(S(C)(=O)=O)n2)cc1 | inactive |
| Cc1cs/c(=N\c2cccnc2)n1Cc1ccco1 | inactive |
| O=C(Oc1cccc2ccccc12)C1CC1 | inactive |
| C[C@H](O)[C@@H]1C(=O)N2CCc3c([nH]c4ccccc34)[C@@H]2C[C@@H]1N(C)C(=O)c1ccco1 | inactive |
| CC(C)(C)c1ccc(C2=CC(c3ccccc3)n3ncnc3N2)cc1 (stereo not drawn) | inactive |
| CCOc1ccc2nc(NCCCNS(=O)(=O)c3ccc(C)cc3)c(C#N)cc2c1 | inactive |
| CCNC(=O)c1cc2c(=O)n3cccc(C)c3nc2n(CCc2ccccc2)c1=N | inactive |
| CSc1nc(N2CCOCC2)nc2ccc(C)cc12 | inactive |
| CCOC(=O)c1c(C)oc2c1c(C(c1cccnc1)N1CCOCC1)c(O)c1ccccc12 (stereo not drawn) | 39.8 µM (active) |

| Compound | Potency |
| --- | --- |
| CC(C)(C)C(=O)Cn1ncc(Br)c(Br)c1=O | 15.8 µM (active) |
| Cc1ccc(C(=O)NC(=S)NCc2ccccc2)cc1Br | inactive |
| Cc1nc(Nc2cccc(Cl)c2)c2oc3ccccc3c2n1 | inactive |
| Cc1ccc(S(=O)(=O)NC(C)C(=O)OCC(=O)Nc2sccc2C(N)=O)cc1 (stereo not drawn) | inactive |
| Cc1nc(N2N=C(c3ccc(Cl)cc3)CC2c2ccco2)sc1C(=O)N(C)C (stereo not drawn) | inactive |
| CCOC(=O)N1CCN(S(=O)(=O)N2CCCC(C(=O)NCCc3ccc(Cl)cc3)C2)CC1 (stereo not drawn) | inactive |
| CCn1nc(NC(=O)c2ccco2)c2cc3cc(C)ccc3nc21 | inactive |
| COc1cccc(Nc2nc(C(N)C3CCCCC3)cs2)n1 (stereo not drawn) | 39.8 µM (active) |
| COc1cccc(C(=O)/C=C/c2ccc(OCC#N)c(OC)c2)c1 | 31.6 µM (active) |
| CCOC(=O)c1c(SCC(=O)Nc2nccs2)nc(C)c(C)c1C | inactive |
| Nn1c(Cc2ccccc2)nc2ccccc2c1=O | inactive |
| C=C1C(=O)OC2C=C(CO)C3OC3C3OC3(C)CC(OC(=O)/C(=C/C)COC(C)=O)C12 (stereo not drawn) | 16.8 µM (active) |
| Cc1ccc(/C=N/N2C(=O)c3ccccc3NC2c2ccc(C)cc2)cc1 (stereo not drawn) | inactive |
| CC(=O)C1CCC2C3CC=C4CC(SC(=N)N)CCC4(C)C3CCC12C (stereo not drawn) | 37.7 µM (active) |
| S=C(Nc1ccc(Cl)c(Cl)c1)NC1CCN(Cc2ccccc2)CC1 | 28.2 µM (active) |
| CCCc1nnc(NC(=O)c2nc(S(=O)(=O)Cc3cccc(C)c3)ncc2Cl)s1 | 35.5 µM (active) |
| COCCCNC(=O)c1ccc2nc3ccccc3c(=O)n2c1 | inactive |
| CCOc1nc2cnccc2n(CC(=O)Nc2ccc(C)c(C)c2)c1=O | inactive |
| COc1ccc(C(=O)C(CCCCC(CN(C)C)C(=O)c2ccc(OC)cc2)CN(C)C)cc1 (stereo not drawn) | 31.6 µM (active) |
| CCOC(=O)c1sc(-c2cccc(C(F)(F)F)c2)nc1O | inactive |
| N#Cc1c(C(F)(F)F)cc(O)n2c1nc1ccccc12 | inactive |
| O=C(/C=C/c1cccc([N+](=O)[O-])c1)n1cnc2ccccc21 | 20 µM (active) |
| C[C@H](NC(=O)c1ccc(Cl)cc1)C(=O)OCn1nnc2ccccc2c1=O | 8.91 µM (active) |
| COC(=O)C1=C(C)NC(=O)NC1c1ccc(OC(=O)c2ccco2)cc1 (stereo not drawn) | inactive |
| COc1ccc(/C=N/NC(=O)c2c(C)nc3ccc(Cl)cn23)cc1OC | inactive |

| Compound | Potency |
| --- | --- |
| O=C(C[C@H]1C[C@H](C(=O)N2CCOCC2)[C@@]2(CCC3CCCC3)c3[nH]c4cc(-c5ccco5)ccc4c3CCN2C1=O)NCCc1ccccn1 | 35.5 µM (active) |
| O=S(=O)(NNc1ncc(C(F)(F)F)cc1Cl)c1ccc(F)cc1F | inactive |
| CC(C)=CCc1c(O)c(CC=C(C)C)c2occ(-c3ccc(O)cc3)c(=O)c2c1O | 39.8 µM (active) |
| Cc1cn(-c2cc(C(=O)Nc3ccc(C)c(NC(=O)C(=O)c4c[nH]c5ccccc45)c3)cc(C(F)(F)F)c2)cn1 | 20 µM (active) |
| CCOc1cccc(NC(=O)c2sc3nc(-c4ccc(F)cc4)ccc3c2N)c1 | inactive |
| O=C(NC1CCCCC1)Sc1ccc(Cl)cc1 | 35.5 µM (active) |
| Cc1ccc(S(=O)(=O)NCc2c(-c3ccccc3)noc2C)cc1 | inactive |
| COc1ccccc1-c1nnc(-c2ccc(C)cc2)o1 | inactive |
| O=C1c2sccc2-c2cccc3cccc1c23 | inactive |
| COc1ccc(C(=O)OCC(=O)N2CCOCC2)cc1S(=O)(=O)N1CCOCC1 | inactive |
| CC(NC(=O)OCc1ccccc1)C(=O)Oc1cc2oc(=O)cc(-c3ccccc3)c2cc1Cl (stereo not drawn) | inactive |
| Cc1c(C(=O)Cc2ccccc2)n(C)c2ccccc12 | inactive |
| COc1ccc(/C=C2\Oc3cc(OCC(=O)N4CCC[C@H]4C(=O)O)ccc3C2=O)c(OC)c1 | inactive |
| CC(C)(C)[S+]([O-])N1Cc2cc(C(=O)NCc3ccc(Oc4ccccc4)cc3)nc(-c3cccc(-c4cc5ccccc5o4)c3)c2[C@@H]1CCO (stereo partly drawn) | 39.8 µM (active) |
| CC1CC(=NNC(=O)C2COc3ccccc3O2)CC(C)(C)C1 (stereo not drawn) | inactive |
| N=C(NOC(=O)c1ccc2ccccc2c1)c1ccccc1Cl | 39.8 µM (active) |
| Cc1ccc(NC(=O)C2OCCc3ccccc32)cc1C (stereo not drawn) | inactive |
| CS(=O)(=O)c1ccc(Cl)c(NC(=O)CSc2n[nH]c(-c3cccs3)n2)c1 | inactive |
| O=C(Nc1cccc(-c2nc3ncccc3o2)c1)c1sc2ccccc2c1Cl | 17.8 µM (active) |
| CN1CCN(C2=CC3=CC(=C(C#N)C#N)CCC3CC2)CC1 (stereo not drawn) | inactive |
| Cc1cc(-c2onc3ccc(Cl)cc23)ccc1O | inactive |
| CC(C)N=C(S)NN=C1c2ccccc2-c2ccccc21 | inactive |
| CCOC(=O)N(C)c1c(CC)nc2c(OCc3ccc(Cl)cc3)cccn12 | 20 µM (active) |
| COc1ccccc1/C=N/OC(=O)c1ccc(C)cc1 | inactive |
| O=C(NNc1ccccc1Br)C(O)(c1cccc(C(F)(F)F)c1)c1cccc(C(F)(F)F)c1 | 20 µM (active) |

| Compound | Potency |
| --- | --- |
| CC(C)Nc1ccc(Nc2ccnc3cc4ccccc4cc23)cc1 | 31.6 µM (active) |
| O=[N+]([O-])c1ccc(/C=N/n2cnc3ccccc32)s1 | 22.4 µM (active) |
| COc1ccc(C(=O)NCCOc2ccccc2Cl)c(OC)c1OC | inactive |
| COc1ccc(-n2cc(-c3ccccc3)c3c(NCCCN4CCOCC4)ncnc32)cc1 | inactive |
| COc1ccc(/C=C2\CCc3c2nc2ccccc2c3C(=O)O)cc1OC | inactive |
| Cc1ccc2c(Cl)cc(Cl)c(OCC(=O)OCC(=O)Nc3ccc(C#N)cc3)c2n1 | inactive |
| c1cc2c3c(cccc3c1)C(N1CCOCC1)=N2 | inactive |
| CCCn1c(O)c(C(=O)NCCc2ccc(OC)cc2)c(=O)c2ccccc21 | inactive |
| CCOC(=O)c1cnc2c(C)cc(Cl)cc2c1N1CCN(C)CC1 | inactive |
| Cc1ccc2[nH]c(SCC(=O)Nc3ccc(C(N)=O)cc3)nc2c1 | inactive |
| CCCCN1CCc2c(c3ccccc3n2Cc2ccccc2)C1 | 28.2 µM (active) |
| COc1ccc(OC)c(/C=C2\Oc3cc(OCC(=O)N4CCC(C(=O)O)CC4)ccc3C2=O)c1 | inactive |
| COC(=O)c1sc2nc3c(cc2c1N)CCCC3 | inactive |
| Cc1cccn2cc(-c3cc4ccccc4oc3=O)nc12 | inactive |
| CN(C)CCCN(C(=O)C1COc2ccccc2O1)c1nc2ccc(F)cc2s1 (stereo not drawn) | inactive |
| COc1cccc2sc(N(CCCN(C)C)C(=O)C(c3ccccc3)c3ccccc3)nc12 | 39.8 µM (active) |
| N#Cc1c(-c2ccccc2Cl)c2c([nH]c1=O)-c1ccccc1OC2 | inactive |
| Cc1oc(-c2cccc(NC(=O)c3ccccn3)c2)nc1CNC(=O)C#Cc1ccccc1 | inactive |
| Cc1nc2nc(-c3ccc(Cl)cc3)cn2nc1C | inactive |
| C/C(CC(=O)Nc1cccc(C(F)(F)F)c1)=N\NC(=O)c1ccncc1 | inactive |
| CCC/C(C#Cc1ccc(N(C)C)cc1)=C1/c2ccccc2C(=O)N1c1ccccc1 | inactive |
| Cc1ccc(OC(=O)c2ccncc2)c(C)c1 | inactive |
| COc1cc(NC(=O)C2CC(c3cccc(Br)c3)=NO2)cc(OC)c1OC (stereo not drawn) | inactive |
